The structures appear in SMILES notation. The panel holds about 83,000 compounds, 20% with a hit somewhere; the sample as a whole holds those more often.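 The test compound was applied at a single concentration to cells in 96-well plates for 48 hours, and percent growth was recorded.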 A number with no mark means an inactive call. Active and inactive are the calls of the source. Rule for the calls: active = growth percent below 10; inactive = the rest.

Some test systems named below: NCI-H23 lung; NCI-H226 lung; NCI-H322M lung; HOP-62 NSCLC; NCI-H460 lung; HOP-92 NSCLC; NCI-H522 lung; A549/ATCC NSCLC; 786-0 renal; COLO 205 colon; DU-145 prostate; K-562 leukemia; MALME-3M melanoma; MDA-MB-231 breast; SF-268 CNS; SF-295 CNS; SF-539 CNS; UACC-257 melanoma; M14 melanoma.
Holding throughout (assay): NCI-60 one-dose screen, 48 h (100 = growth as untreated, 0 = no growth, -100 = all killed)
Settings in all cases: 10 µM unless noted

As for `N/C(=N\N=C\c1cc2ccccc2s1)N/N=C/c1cc2ccccc2s1`, the growth was 103% in the test on NCI-H23 lung; 99.5% with NCI-H226 lung; 108% with NCI-H322M lung; 110% in the test with HOP-62 NSCLC; 102% in the test on NCI-H460 lung; 97% in the test with HOP-92 NSCLC. Further, the growth with NCI-H522 lung was 91.8%; in the test on A549/ATCC NSCLC, 106%; in the test on 786-0 renal, 5.55% (active); in the test on COLO 205 colon, 112%; in the test with DU-145 prostate, 115%; with K-562 leukemia, 97.5%. Moreover, the growth is 102% with MALME-3M melanoma; 95.4% with MDA-MB-231 breast; 102% in the test on SF-268 CNS; 103% in the test on SF-295 CNS; 101% with SF-539 CNS; 98.1% in the test on UACC-257 melanoma. In addition, the growth with M14 melanoma is -56.3% (active).

`O=C(Nc1ccc2ncnc(Nc3ccc(Oc4cccc(F)c4)c(Cl)c3)c2c1)c1ccc(CN2CCOCC2)cc1`: the growth is 20.1% in the test with NCI-H23 lung; 52% in the test with NCI-H226 lung; 60.7% in the test with NCI-H322M lung; 17.9% in the test on HOP-62 NSCLC; 38.8% in the test on NCI-H460 lung; 53.9% in the test on HOP-92 NSCLC. Moreover, the growth in the test with NCI-H522 lung was 6.89% (active); with A549/ATCC NSCLC, 33.6%; with 786-0 renal, 42.2%; in the test with COLO 205 colon it was 40.1%; with DU-145 prostate, 39.6%; in the test on K-562 leukemia, 8.98% (active). Besides, the growth in the test with MALME-3M melanoma is 38.9%; in the test on MDA-MB-231 breast, 46.1%; in the test with SF-268 CNS, 49%; with SF-295 CNS, 27.3%; in the test on SF-539 CNS, 53.2%; in the test with UACC-257 melanoma, 53.1%. Further, the growth in the test on M14 melanoma is 14.7%.

With `COc1ccc2c(c1)OC1=C(C(=O)OC1)C2c1cc(OC)c(OC)c(OC)c1` (configuration not stated), the growth is 31.8% in the test with NCI-H23 lung; 26.8% with NCI-H226 lung; 52.6% in the test with NCI-H322M lung; 33.2% with HOP-62 NSCLC; 5.28% (active) in the test with NCI-H460 lung; 74.8% in the test with HOP-92 NSCLC. Moreover, the growth is -32.5% (active) with NCI-H522 lung; 20.7% with A549/ATCC NSCLC; 36.8% in the test on 786-0 renal; 1.87% (active) in the test with COLO 205 colon; 6.88% (active) in the test with DU-145 prostate; 14.1% with K-562 leukemia. The growth was 61.1% with MALME-3M melanoma; 42.7% in the test on MDA-MB-231 breast; 32% in the test on SF-268 CNS; 8.32% (active) with SF-295 CNS; 0.966% (active) in the test on SF-539 CNS; 39.6% in the test on UACC-257 melanoma. Besides, in the test with M14 melanoma, the growth is 10.2%.

In the case of `Fc1ccccc1CSc1ncnc2nc[nH]c12`, the growth is 110% in the test on NCI-H23 lung; 109% with NCI-H226 lung; 131% with NCI-H322M lung; 93.4% in the test on HOP-62 NSCLC; 97.8% in the test with NCI-H460 lung; 122% in the test with HOP-92 NSCLC. For the same compound, the growth with NCI-H522 lung was 54%; with A549/ATCC NSCLC, 104%; with 786-0 renal, 106%; in the test with COLO 205 colon, 103%; in the test on DU-145 prostate it was 120%; in the test on K-562 leukemia, 99.6%. The growth with MALME-3M melanoma is 129%; in the test on MDA-MB-231 breast it was 106%; in the test with SF-268 CNS it was 109%; in the test on SF-295 CNS it was 107%; in the test on SF-539 CNS, 89.6%; in the test on UACC-257 melanoma, 61.3%. Moreover, in the test with M14 melanoma, the growth was 108%.

Turning to `Brc1ccc(C2CC(c3cccc(Nc4ccncc4)c3)=NN2c2ccccc2)cc1` (configuration not stated), the growth in the test with NCI-H23 lung is 85.6%; with NCI-H226 lung, 95%; in the test on NCI-H322M lung, 87.3%; with HOP-62 NSCLC, 77.2%; with NCI-H460 lung it was 0.717% (active); with HOP-92 NSCLC, 62.5%. Further, the growth in the test with NCI-H522 lung was 87.4%; in the test with A549/ATCC NSCLC, 54.7%; in the test on 786-0 renal, 90.2%; with COLO 205 colon, 0.175% (active); in the test on DU-145 prostate it was 88.7%; with K-562 leukemia, 4.05% (active). Also, the growth in the test on MALME-3M melanoma was 66.7%; in the test on MDA-MB-231 breast, 84.4%; in the test with SF-268 CNS it was 103%; in the test on SF-295 CNS, 89%; in the test with SF-539 CNS, 84.4%; with UACC-257 melanoma, 84%. The growth in the test with M14 melanoma is 101%.

Turning to `Cc1c2c(cc[n+]1Cc1ccc(F)cc1)c1ccc(OCc3cccc(F)c3)cc1n2Cc1cccc(F)c1`, the growth with NCI-H23 lung is -58.1% (active); with NCI-H226 lung, -66.9% (active); with NCI-H322M lung, -72.1% (active); with HOP-62 NSCLC it was -91.2% (active); in the test on NCI-H460 lung, -78% (active); with HOP-92 NSCLC it was -73.9% (active). In addition, the growth in the test with NCI-H522 lung was -80.1% (active); in the test on A549/ATCC NSCLC, 25.1%; in the test with 786-0 renal, -85.8% (active); with COLO 205 colon, -91.1% (active); in the test with DU-145 prostate, -90.8% (active); with K-562 leukemia, -15.8% (active). For the same compound, the growth in the test on MALME-3M melanoma is -79.6% (active); in the test on MDA-MB-231 breast, -87.7% (active); in the test on SF-268 CNS, -94.2% (active); with SF-295 CNS it was -68.5% (active); in the test on SF-539 CNS, -65.4% (active); in the test with UACC-257 melanoma it was -86% (active). Moreover, the growth in the test on M14 melanoma is -82.1% (active).

As to `Clc1ccc(C2CC(c3cccc(Nc4ccncc4)c3)=NN2c2ccc(Cl)cc2)cc1` (configuration not stated), the growth in the test on NCI-H23 lung was 47.7%; in the test with NCI-H226 lung it was 91.9%; in the test on NCI-H322M lung, 54.9%; in the test with HOP-62 NSCLC, -44.4% (active); in the test on NCI-H460 lung it was -81% (active); in the test on HOP-92 NSCLC, 46.3%. Moreover, the growth in the test on NCI-H522 lung is -44% (active); with A549/ATCC NSCLC it was 9.48% (active); in the test on 786-0 renal it was -71.7% (active); with COLO 205 colon, -61.5% (active); in the test on DU-145 prostate, 17.6%; in the test on K-562 leukemia, -1.93% (active). Also, the growth in the test on MALME-3M melanoma is -64.4% (active); in the test on MDA-MB-231 breast it was 19%; in the test with SF-268 CNS, 60.2%; in the test on SF-295 CNS it was -79.2% (active); in the test on SF-539 CNS it was 71.2%; with UACC-257 melanoma, 64.7%. In the test with M14 melanoma, the growth is -80.1% (active).

On to `Clc1cc(Cl)cc(N2N=C(c3cccc(Nc4ccncc4)c3)CC2c2ccc(Br)cc2)c1` (configuration not stated), for which the growth in the test with NCI-H23 lung was 64.4%; in the test with NCI-H226 lung, 85.7%; in the test with NCI-H322M lung, 73.1%; in the test on HOP-62 NSCLC, 33.7%; in the test with NCI-H460 lung, -81.8% (active); in the test on HOP-92 NSCLC, 65.8%. Also, the growth in the test with NCI-H522 lung was 69.7%; with A549/ATCC NSCLC, 19.1%; with 786-0 renal, 105%; in the test with COLO 205 colon it was -40.5% (active); in the test with DU-145 prostate, 35.2%; with K-562 leukemia, 1.66% (active). Besides, the growth in the test with MALME-3M melanoma is 23.7%; in the test with MDA-MB-231 breast, 57.1%; with SF-268 CNS, 77.1%; in the test with SF-295 CNS, 36.9%; in the test on SF-539 CNS, 76.6%; in the test with UACC-257 melanoma, 79.4%. Moreover, the growth with M14 melanoma is 108%.

Values taken from PubChem BioAssay (NCI).
